Consider 28 compounds from PubChem BioAssay AID1053175 (ICCB-Longwood Screening Facility, Harvard Medical School, 2014).

Where “and” joins values, the source holds several entries; their conditions need not be identical. Equal entries are not always repeated. The campaign covered roughly 330,000 compounds. About 700 (0.21%) were called active. This excerpt belongs to a sample that is enriched for actives. Unmarked numbers belong to inactive results.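 Rule for the calls: active = OD600 absorbance below the run mean of sample wells minus 3.6 SD, in any replicate (cut at about 0.56 in these data); inactive = the rest.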

A short description of this experiment: E. coli growth inhibition, primary screen, OD600 (AID 1053175). The conditions noted are these: Escherichia coli growth, OD600, 23 h; stronger effect = lower value.
Consider `Oc1c(CN2CCN(c3ccc(F)cc3)CC2)cc(Cl)c2cccnc12`, for which the OD600 absorbance is 0.332 (active). Consider `CC(=NNC(=O)c1ccncc1)c1cc2ccccc2o1`, for which the OD600 absorbance was 0.717. In the case of `S=c1[nH]nc(-c2ccncc2)n1N=Cc1ccccc1` it was 0.705. For `O=C(Nc1ccccc1C(=O)NN=Cc1ccncc1)c1ccccc1`, the OD600 absorbance was 0.706. Consider `O=C(NCc1ccccc1)C1=CC(c2ccccc2)CC(OCCCCO)O1` (stereo not drawn), for which the OD600 absorbance is 0.622. For `C=CCN1c2ccccc2[C@]23CC(C(=O)OC)N(C(=O)c4cc(C)oc4C)C2=NC(C(=O)OC)=C(C(=O)OC)C13` (stereo partly drawn), the OD600 absorbance was 0.651. For the compound `Cc1cccc(C)c1NC(=S)N(Cc1cccnc1)Cc1ccccc1Cl`, the OD600 absorbance was 0.706. The figure for `O=C(Nc1nnc(COc2ccccc2)s1)Nc1ccccc1F` is 0.649; for `CC(C)C[C@H](NC(=O)Nc1cccc(C(F)(F)F)c1)C(=O)O` it is 0.689. The figure for `CCC(C)N1CCC2(CC1)N=c1c(c3c4c5c(C)c(O)c3c(O)c1=NC(=O)C(C)=CC=CC(C)C(O)C(C)C(O)C(C)C(OC(C)=O)C(C)C(OC)C=CO[C@@](C)(O5)C4=O)N2` (stereo partly drawn) is 0.076 (active); for `COC(=O)C1=C(C)N(Cc2ccco2)C(=O)NC1c1cccc(C(F)(F)F)c1` (stereo not drawn) it is 0.7; for `CC(C)(C)c1[nH]c2ccccc2c1C=NO` it is 0.683.

For the compound `O=C(CNC(c1ccccc1)c1ccccc1)Nc1ccc(F)cc1`, the OD600 absorbance is 0.694.

Turning to `Cc1c(C=O)c2ccccc2n1CC(=O)O`, the OD600 absorbance was 0.701. `O=C(Nc1cccc(O)c1)c1ccc(C(=O)c2ccccc2)o1`: the OD600 absorbance is 0.71. Regarding `COc1cc(C=NNC(=O)NC23CC4CC(CC(C4)C2)C3)ccc1OCC(N)=O`, the OD600 absorbance is 0.652. In the case of `CC(NCC(=O)Nc1cc(Cl)cc(Cl)c1)c1ccccc1` (stereo not drawn), the OD600 absorbance is 0.522 (active). Take `COc1cc(C(C)=NNC(=O)c2cccc(S(=O)(=O)N3CCCC3)c2)cc(OC)c1OC`: the OD600 absorbance is 0.705. On to `COC(=O)C1CC2CCC(O)CC2N1Cc1ccc(C(F)(F)F)cc1` (stereo not drawn), for which the OD600 absorbance was 0.627 and 0.652. Consider `Clc1cccc(Cl)c1C=NNc1nccs1`, for which the OD600 absorbance was 0.705. Turning to `CC(=NNS(=O)(=O)c1ccc(Br)cc1)c1ccc(-n2ccnc2)cc1`, the OD600 absorbance was 0.734. The figure for `CC(NC(=O)C(=O)NN=Cc1ccc(Cl)cc1)c1ccccc1` (stereo not drawn) is 0.673; for `Cc1nnc(SCC2=C(C(=O)O)N3C(=O)C(NC(=O)Cn4nc(C)c(Cl)c4C)C3SC2)s1` (stereo not drawn) it is 0.488 (active). For `Clc1c(OCCCn2ccnc2)ccc2ccccc12`, the OD600 absorbance was 0.49 (active). With `CC(=O)Nc1ccc(C(C)=NNC(=O)c2ccc(-c3ccccc3)cc2)cc1`, the OD600 absorbance is 0.685. For the compound `Cc1nn(-c2ccccc2)c(C)c1C=NNC(=O)c1cc(-c2cccs2)[nH]n1`, the OD600 absorbance was 0.602.

In the case of `CCOC(=O)C1C2COc3ccc(Cl)cc3C2N2C(=O)c3ccc(C)cc3NC(=O)[C@@]12C` (stereo partly drawn), the OD600 absorbance was 0.705. With `O=C(COC(=O)c1ccc(F)cc1)NCC1COc2ccccc2O1` (stereo not drawn), the OD600 absorbance was 0.688.
